About 2,200 (88%) of roughly 2,500 compounds were called active. So high a share suggests a set chosen from earlier hits. These entries were drawn from the full list. Values without a mark were called inactive.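 Rule for the calls: active = primary screen active, with duplicate mean activation above negative control mean plus 3 SD (cut at about 11% in these data); inactive = the rest.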

In this assay the target is High affinity choline transporter 1 (Homo sapiens) (UniProt Q9GZV3). Kind of assay: CHT activators, confirmation, cell-based, membrane potential dye, duplicate (AID 504833). The note with it: CHT-expressing cells, membrane potential dye fluorescence (FDSS); at 10 µM; stronger effect = higher value; % of choline EC20–EC90 response window; HEK293 expressing CHT LV-AA mutant; choline added at its EC20.
High affinity choline transporter 1 (Homo sapiens), sequence (Q9GZV3 whole entry, looked up): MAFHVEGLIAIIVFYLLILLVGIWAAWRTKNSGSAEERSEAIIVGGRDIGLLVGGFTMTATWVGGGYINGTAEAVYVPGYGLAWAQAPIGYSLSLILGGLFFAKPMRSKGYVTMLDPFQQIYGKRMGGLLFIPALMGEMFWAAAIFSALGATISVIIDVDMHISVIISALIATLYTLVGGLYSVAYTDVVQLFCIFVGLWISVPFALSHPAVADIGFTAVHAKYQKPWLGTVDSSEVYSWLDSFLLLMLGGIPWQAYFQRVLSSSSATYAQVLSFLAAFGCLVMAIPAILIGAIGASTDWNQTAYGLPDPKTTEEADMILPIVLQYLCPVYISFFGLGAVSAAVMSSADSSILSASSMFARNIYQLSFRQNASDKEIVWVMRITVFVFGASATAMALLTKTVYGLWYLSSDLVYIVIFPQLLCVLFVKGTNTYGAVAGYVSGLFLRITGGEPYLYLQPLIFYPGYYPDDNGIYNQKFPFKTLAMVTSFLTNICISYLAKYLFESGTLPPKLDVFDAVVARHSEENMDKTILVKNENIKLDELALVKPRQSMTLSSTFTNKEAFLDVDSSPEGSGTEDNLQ
As for `O=C(C1=C(O)C(=O)N(Cc2ccccc2)C1c1ccco1)c1ccco1` (configuration not stated), the activation is 9.6%.
Regarding `O=C(COC(=O)C1CCN(S(=O)(=O)c2ccc3c(c2)OCCO3)CC1)Nc1ccccc1OC(F)F`, the activation is 4.44%.
To `N#C/C(=C\c1ccc(-c2cccc([N+](=O)[O-])c2)o1)C(=O)NCCN1CCOCC1` belongs 15.6% (active); to `N#Cc1ccc(/C=C2\CCn3c2nc2cc(C(=O)O)ccc2c3=O)cc1`, 48.6% (active); to `COc1ccc(CC2c3cc(OC)c(OC)cc3CC[N+]2(C)CCC(=O)OCCCCCOC(=O)CC[N+]2(C)CCc3cc(OC)c(OC)cc3C2Cc2ccc(OC)c(OC)c2)cc1OC` (configuration not stated), 35.7% (active).
Next, `CC(Nc1nc(N2CCN(CCO)CC2)nc2ccccc12)c1ccccc1` (configuration not stated): 24.3% (active).
Consider `COc1ccc(C(O)(C2CCCCC2)C(CN2CCCC2)c2ccccc2)cc1` (configuration not stated), for which the activation is 35.9% (active).
Next, `CN(C)c1cc(N)c2ccccc2n1` (tested in a mixture with another compound): 67.2% (active).
In the case of `CC(C)(C)Nc1nc(-c2ccccn2)nc2ccccc12`, the activation was 57.4% (active).
Regarding `COc1cc2nc(N3CCN(C(=O)[C@@H]4CCCO4)CC3)nc(N)c2cc1OC`, the activation was 43% (active).
Next, `Cn1c(=O)n(C)c2cc(C(=O)Nc3ccc4c(c3)OCO4)ccc21`: 43.2% (active); `O=C(NCCC1=CCCCC1)C1CCN(Cc2cnn(-c3ccccc3)c2-n2cccc2)CC1`: 29.7% (active); `O=[N+]([O-])c1ccc(N2CCNCC2)cc1NCc1cccnc1`: 52.9% (active).
Next, `Cc1ccc(C(=O)C[n+]2cc(-c3ccccc3)n3c2CCCCC3)cc1`: 43.1% (active).
Next, `CCN1/C(=C/c2ccc3ccc(C)cc3[n+]2CC)Sc2ccccc21`: 3.38%; `Cc1ccc(-n2c(SCC(=O)N3c4ccccc4Sc4ccccc43)nnc2-c2ccncc2)cc1`: 21.6% (active); `Cc1ccc(C(=O)c2ccc(N3CCN(C)CC3)c([N+](=O)[O-])c2)cc1`: 9.27%.
Take `CCN1CCN(c2ccc([N+](=O)[O-])cc2C(=O)c2ccc(Cl)cc2)CC1`: the activation was 50.4% (active).
To `CN(C)c1cc[n+](Cc2ccccc2)cc1` belongs 50.2% (active); to `N=c1c2c3c(sc2ncn1CCCN1CCOCC1)CCCCC3`, 72.9% (active).
To `N=c1c2c3c(sc2ncn1N)CCCCC3` belongs 42.9% (active); to `COc1ccc([N+](=O)[O-])cc1N(CC(O)CN(CC(C)C)CC(C)C)S(=O)(=O)c1ccc(C)cc1` (configuration not stated), 37.9% (active).
In the case of `Cc1nc2ccccc2c2oc(C(=O)NCCCN3CCC(C)CC3)cc12`, the activation is 13.8% (active).
To `O=C(c1ccccc1F)N(Cc1ccccc1)Cc1ccccc1` belongs 34.5% (active).
Next, `CCN(CC)CCCNC(=O)c1cn(C)c2ccc(S(=O)(=O)N(C)C3CCCCC3)cc2c1=O`: 32.9% (active); `CCN(CC)CCC(c1cc(OC)c(OC)c(OC)c1)c1c(OC)cc(OC)c2c(-c3ccccc3)cc(=O)oc12` (configuration not stated): 27.1% (active).
Regarding `COc1ccc(Nc2cc(C)nc(-n3nc(C)cc3C)n2)cc1`, the activation is 12.6% (active).
To `O=Cc1ccc(OCc2cn3ccccc3n2)cc1` belongs 38.8% (active); to `Cc1cc2c(cc1C)[n+](C)cn2CC(O)COCC1CC=CCC1` (configuration not stated), 80.5% (active).
To `COc1ccccc1NC(=O)C1=C(C)Nc2nc3ccccc3n2C1c1cccs1` (configuration not stated) belongs 17.7% (active); to `Cc1cc(=O)oc2cc(OCCC[n+]3ccccc3)ccc12`, 61.4% (active).
`O=C(CCC1CCN(C(=O)c2cccc(Cl)c2F)CC1)Nc1ccccc1`: the activation was 24.5% (active).

These data come from PubChem BioAssay AID504833 (Johns Hopkins Ion Channel Center, 2011).
